This is part of a sample that, as a whole, favours compounds with a hit. Of some 79,000 tested, about 15% had one in any assay. Unmarked numbers belong to inactive results. Calls of active or inactive are those of the source. Rule as the data show it: active = growth inhibition above about 70%; inactive = the rest.
How the values were obtained:
[1] = NCI Yeast Anticancer Drug Screen. Data for the rad50 strain (AID 155);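 also: 0% = growth of vehicle-only cultures of the same strain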; settings: S. cerevisiae rad50 strain growth inhibition; at 50.0 µM; stronger effect = higher value
Procedure, shortened: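 Growth of the mutant yeast was measured after compound exposure and referenced to vehicle-treated cultures.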

[2] = NCI Yeast Anticancer Drug Screen. Data for the sgs1 mgt1 strain (AID 161);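 also: 0% = growth of cultures given vehicle only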; settings: S. cerevisiae sgs1 mgt1 strain, at 50.0 µM, stronger effect = higher value
Procedure, shortened: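 Read-out: growth inhibition vs vehicle controls. Cells: mutant yeast strain deficient in DNA damage repair.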

[3] = NCI Yeast Anticancer Drug Screen. Data for the cln2 rad14 strain (AID 165);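 also: 0% = growth equal to vehicle treated cultures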; settings: S. cerevisiae cln2 rad14 strain, at 50.0 µM, stronger effect = higher value
Procedure, shortened: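 The screen exposed genetically defined yeast (cln2 rad14) to test compounds and scored growth inhibition relative to vehicle-treated controls.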

[4] = NCI Yeast Anticancer Drug Screen. Data for the bub3 strain (AID 167); settings: S. cerevisiae bub3 mutant strain, at 50.0 µM, stronger effect = higher value
Procedure, shortened: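 Whole-cell yeast assay. The mutant strain was incubated with compounds, and growth inhibition was determined by comparison with vehicle-treated cells.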

[5] = NCI Yeast Anticancer Drug Screen. Data for the mlh1 rad18 strain (AID 175); settings: S. cerevisiae mlh1 rad18 strain growth inhibition; at 50.0 µM; stronger effect = higher value
Procedure, shortened: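 Compound-treated yeast growth, normalised to vehicle controls. Strain bears defined DNA repair mutations.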

[6] = NCI Yeast Anticancer Drug Screen. Data for the mec2-1 strain (AID 157); settings: S. cerevisiae mec2-1 strain, at 50.0 µM, stronger effect = higher value
Procedure, shortened: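 Cells of the genetically defined mec2-1 yeast strain are incubated with test compound. Inhibition of growth is calculated against vehicle-treated controls.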

SMILES | growth inhibition [1] | growth inhibition [2] | growth inhibition [3] | growth inhibition [4] | growth inhibition [5] | growth inhibition [6] [%]
CC(=O)n1c2ccccc2c2nc3ccccc3nc21 | 0.3% | 11.9% | -30.9% | -19.6% | -14.1% | 
C=CCCCCC1CCC2CCC(CCCCC=C)N12 (stereo not given) | 40.8% | 38.6% | 42.5% | 49.4% | 35.9% | 
CCNC(=O)OC(C)C(O)c1ccccc1 (stereo not given) | 0.05% | 33.2% | 6.8% | -19.6% | 29.2% | 
CCN(Cc1cccc(S(=O)(=O)O)c1)c1ccc(C(=C2C=CC(=[N+](C)C)C=C2)c2ccc(N(C)C)cc2)c(S(=O)(=O)O)c1 | 8.35% | 28.1% | -8.55% | 11.9% | 26.4% | 
O=C1CCCC2=C1CC1=C(CCCC1=O)N2c1ccccc1C(=O)O | -25.2% | -23.8% | -5% | -21.9% | -36.3% | 
Cc1csc(NC(=O)C2C3CCC(O3)C2C(=O)O)n1 (stereo not given) | 22.1% | -6.5% | 10.4% | -4.95% | -12.6% | 
C#CCNC(=O)NCCCl | 18.9% | -0.3% | -34.1% | 27.9% | 2.65% | 
CCCCCCCCCCCCCC1CCC(CC)N1 (stereo not given) | 92% (active) | 92.2% (active) | 91.6% (active) | 91.8% (active) | 91.8% (active) | 
Cn1ncc(=O)[nH]c1=O | -15.2% | -23.4% | 10.1% | -9.85% | -10.3% | 
O=C1C2=Cc3ccccc3OC2(O)Oc2cc(O)ccc21 (stereo not given) | 10.5% | 0.05% | -4.1% | -2.15% | -36.6% | 
Fc1cccc(CSC(=S)Nc2ccc(Cl)c(C(F)(F)F)c2)c1 | 99.1% (active) | 99.5% (active) | 99.2% (active) | 99.2% (active) | 99% (active) | 
CC(N)CCCO (stereo not given) | -5.15% | 0.75% | 10.3% | -2.05% | -2.05% | 
CCCCNC(=O)c1cc2c(cc1Cl)Sc1nccn1S2(=O)=O | -1.1% | 1.35% | 9.2% | 43.9% | 28.6% | 
c1cc2[nH]snc2c2cncc12 | 12.5% | 0.25% | -19.1% | -24.1% | 6.6% | 
CCOC(=O)C(NC(=O)c1cccc(Cl)c1)(Nc1ccc(S(=O)(=O)Nc2cc(C)on2)cc1)C(F)(F)F (stereo not given) | 67.2% | 82.3% (active) | 84.7% (active) | 79.2% (active) | 91% (active) | 
CCCCN(C)CC(C)O (stereo not given) | -10.7% | -13.8% | -24.3% | 4.85% | -22.2% | 
O=C1N(O)C2(C=CCCC2)/C(=N/O)C12CCCCC2 (stereo not given) | -8.5% | -0.9% | 11.4% | 11.4% | 12.1% | 
COCOc1ccc(C=O)cc1 | 9.75% | -14.3% | -4.6% | -14.1% | -5.65% | 
COC(=O)c1c(C)cc(C)c(C(C)=O)c1O | -16.9% | 0% | -18.7% | 0.75% | -16.1% | 
CCc1cc2c(cc1/C(C)=N/N=C(\C)c1cc3c(cc1CC)C(C)(C)CCC3(C)C)C(C)(C)CCC2(C)C | -27.1% | -9.3% | -30.6% | 9.95% | -15.5% | 
[N-]=[N+]=C(C(=O)OCC#CCOC(=O)C(=[N+]=[N-])S(=O)(=O)c1ccccc1)S(=O)(=O)c1ccccc1 | -8.95% | 12.8% | -31.6% | -8.95% | -17.1% | 
Brc1ncnc2c1ncn2C1CCCO1 (stereo not given) | -21.3% | -1.5% | -29.6% | 34.4% | -32.2% | 
O=S(=O)(O)SCCCNCCCCCCCCNCCCSS(=O)(=O)O | -18.6% | -1.6% | -13.3% | 8.45% | 3.45% | 
C/C(=N/NS(=O)(=O)c1ccc(N)cc1)c1ccccc1 | 9.9% | 1.45% | 15.6% | -41.4% | -17.8% | 
CC(C)CCN(CC(C)C)C(=O)c1ccc([N+](=O)[O-])cc1 (tested in a mixture with another compound) | 16.1% | 8.75% | -3.25% | -5.6% | 14.1% | 
CCC(=O)c1cc2c(cc1O)CC(C(=O)CC)c1ccccc1-2 (stereo not given) | 13.3% | 17% | -2.55% | 11.2% | 12.4% | 
CCCCCCC(C)CC(=O)O (stereo not given) | -4.7% | 0% | -59% | -7.2% | -21% | 
COC1OC(COS(C)(=O)=O)C(OS(C)(=O)=O)C(OS(C)(=O)=O)C1OS(C)(=O)=O (stereo not given) | -2.8% | -26.4% | -67% | 1.4% | 10.3% | 
CN(CCCN)CCCN |  | -32.6% | -55.6% | -28.6% | -21.7% | -11.2

— PubChem BioAssay (NCI)
